In PubChem BioAssay AID1347426 (Functional Genomics Laboratory (NCATS/FGL), 2020):
Out of some 31,000 sequences screened, about 1,400 (4.5%) were called active.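 Rule for the calls: active = median seed-adjusted z-score above 1 or below -1; inactive = the rest.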 The sample as a whole holds a higher share of actives than the screen did.

Experiment: Novel Modifiers of Survival Motor Neuron (SMN) Protein: Gene Identification via Genome-wide siRNA Screen;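 note: luminescence tracks full-length SMN protein made from the SMN2 reporter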
Conditions: HEK293T SMN2-luciferase reporter, siRNA knockdown, 72 h; actives lie on both sides
Method in brief: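 Steps: spot 1 pmol siRNA, add Lipofectamine RNAiMax in serum-free DMEM, seed HEK293T SMN2–luciferase reporter cells; incubate 72 h at 37 °C; add ONE-Glo; normalize luminescence to control siRNA, log10, MAD. Candidates: |MAD| > 1.0.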

Row | Sequence | median seed-adjusted z-score
1 | AGAAUUCUUCGAUCACAAATT against KCNMB3 | 0.513 (inactive)
2 | CAUCCACACUUCUCCAGAATT against HK1 | -0.129 (inactive)
3 | GCCUUCUCCCUAUUUGAUATT against CALM1 | 0.355 (inactive)
4 | CAUGUUAAUUGUUAAGGAUTT against WFDC8 | 0.0427 (inactive)
5 | CCAGGGAUAUGAUUGACAATT against SERPINE2 | 0.0144 (inactive)
6 | CUAAAGGUCUUGUUACAUUTT against ASNS | -1.1 (active)
7 | GGCUGACCUGUACCACUUUTT against SH3BP1 | -0.225 (inactive)
8 | ACAUUGUGGUAGCCUUGUATT against LYN | -0.178 (inactive)
9 | GAACGUAAGAAAUACAAUUTT against HSPA4L | 0.288 (inactive)
10 | CAGACAAGCUGAUCCGCAUTT against TGM5 | 0.0181 (inactive)
11 | GCUGCGAGCUCGAAACUUUTT against SEC14L4 | -0.714 (inactive)
12 | CGAUCAAUCCAACCGCACATT against MEIS3 | 0.207 (inactive)
13 | CUACCUCUAUAUCACCAAATT against KDELR1 | -0.0168 (inactive)
14 | GGCGGAGUAUGGAAAGUUATT against UBE2H | 0 (inactive)
15 | GACGAAUCACUGCAGUUUATT against GOSR2 | -1.25 (active)
16 | GCUAUUUGGUUAUCCUUAUTT against ATP6V0A1 | 0.103 (inactive)
17 | AGACACCUCCUAGGACUAUTT against MZF1 | 0.215 (inactive)
18 | AGGCCUUGGUGGAACAUGUTT against PSAP | 0.107 (inactive)
19 | CGAAGAAUCUUCCGAAGAATT against EIF2AK1 | -0.546 (inactive)
20 | GCCCUAGAAAGGUCACUGATT against AKR1CL1 | 0.488 (inactive)
21 | CACUAUCAGUUGGAACAGATT against CD36 | -0.000845 (inactive)
22 | GGGUCAUGUUUGGUUAGAATT against IMMP1L | -0.444 (inactive)

Row | Sequence | median seed-adjusted z-score
23 | CCAGAAUGCCCAUAUCACATT against RS1 | -0.684 (inactive)
24 | UCAGUGCCCUUGUAUCAAATT against CYP4F2 | -0.387 (inactive)
25 | CAAGCUGUCUAAGUCCAAATT against NOVA1 | -0.486 (inactive)
26 | GCUAAAUGGAGGAGACUAATT against HHEX | -0.428 (inactive)
27 | CCUAAAUGAUCGCAAAGUATT against PABPC1 | -0.126 (inactive)
28 | GCCUGUGAAGUGAACCUGATT against TMPRSS6 | 1.29 (active)
29 | GCAUCGACAUGUCCUGGGATT against PUF60 | 2.26 (active)
30 | AGGUCAACACGGAGCUCAATT against CHRM1 | 1.1 (active)
31 | GGAUACAAAGCACAUAACATT against UBE2D4 | 0.232 (inactive)
32 | CUUAAUCACUUGCAUAAAATT against GALR1 | -0.721 (inactive)
33 | GCUCAUCCCUGUGCAUGGUTT against LY6G5B | -1.29 (active)
34 | GAUCAAUUACGAAAUCUCATT against MED30 | -2.06 (active)
35 | GGAGUCUACUUUACCGGUATT against BPIL2 | -0.63 (inactive)
36 | CUACUGUCCUGAUGUAUCATT against MYF5 | -0.786 (inactive)
37 | GACCAAAAGUGGAACUCCATT against PTPN23 | -0.0473 (inactive)
38 | CGGGAACUAUCCAAACAAUTT against DMBT1 | -0.131 (inactive)
39 | GGAGGCUAAUGGUUGCUUUTT against ARPC1B | 0 (inactive)
40 | CGGUCAUGCUGAUCACCUUTT against GPR119 | -0.382 (inactive)
41 | GACUCAAUGCUACUAUCAATT against ADAM32 | 1.75 (active)
42 | GGAUGGAGACUACGAGUUUTT against STK4 | 0.652 (inactive)
43 | CAUCCAUUCUACAUCCGUATT against VHL | -0.0797 (inactive)
44 | GGUGAUGACUGCUUGAUGATT against PSKH1 | -2.03 (active)

Row | Sequence | median seed-adjusted z-score
45 | CGUUCGGUCUGACGCAGUATT against LRP5 | -1 (active)
46 | CGCGCAACAUCGUCAAGUATT against LPHN1 | -1.03 (active)
47 | GGCGUACGGUGAGAACAUUTT against ATP1B1 | 0.971 (inactive)
48 | GAACUUCACAAGUUCCUCATT against RAB31 | 0.41 (inactive)
49 | GGCUUGGAUCAAUCUAAGATT against HNRNPL | 1.04 (active)
50 | GGUCAUUGUGAAAAGUAGATT against GCLM | 0.0509 (inactive)
51 | GCUGCUUCAGACUACCAAATT against TXNDC9 | -0.176 (inactive)
52 | CGAAUAUGAUGAAGAUGUUTT against PHF17 | 1.01 (active)
53 | GAGCAUGUUUUUACCCUUUTT against MGC17403 | 0.204 (inactive)
54 | GCCUGAUACAAAAUCAACATT against TRPC5 | -1.14 (active)
55 | GGACAAAGUCUUAACAAAATT against SLC30A10 | 0.523 (inactive)
56 | CAUCCAUGGUUAAGUCAUATT against PTK6 | -0.295 (inactive)
57 | GAAUGCGAUUCACACCUUUTT against CAT | 0 (inactive)
58 | GUGAUAAAGUGAUAAGAUUTT against CPA6 | 0.343 (inactive)
59 | GCUGCUUGUGGAUUCGCUATT against TLN2 | -0.0106 (inactive)
60 | CCAUCUUAAACUCGCUCUATT against GPR114 | 0.805 (inactive)
61 | CCACGAUGAAGGAACGAGATT against PDE4A | -0.147 (inactive)
62 | GACUUUGACAAAGCGAUUATT against SPTAN1 | -0.233 (inactive)
63 | CGUUAUUGCCUGUUUGGAATT against GUCY1A2 | -0.186 (inactive)
64 | GCUUCUCGGCUGUCCAUGATT against CLCNKB | 0.428 (inactive)
65 | CGGGCUCCGUAGUCACAUUTT against NAALADL1 | -0.0444 (inactive)
66 | CAGGCUCACUCGCAAAGAATT against USP31 | -0.755 (inactive)

Row | Sequence | median seed-adjusted z-score
67 | GACCCAUACAGAAAGUAGATT against SSR1 | -0.434 (inactive)
68 | UCAUCAAUGCUACUGGUUATT against TM7SF2 | -0.674 (inactive)
69 | GGGAAGAUAUUUGUCAGCATT against PLXNA2 | 0.308 (inactive)
70 | GCAAGAUCUCUAUUGGUAUTT against ABCC4 | -1.66 (active)
71 | GUUUCUGAUUUAAUAGACATT against ZNF781 | 0.0307 (inactive)
72 | GUUUUUGUCCUAGCCCAUATT against OTUD7A | -0.53 (inactive)
73 | CCAAUACUAACAUCUUCAATT against MCART1 | -0.605 (inactive)
74 | GAGCUGAUCUGUUACAAGUTT against DAK | -0.372 (inactive)
75 | GACCAGAUCUUUAAUCUCATT against RGS10 | 0.304 (inactive)
76 | GACUUUGCAUUUCCUAGUATT against HSPA1A | -0.833 (inactive)
77 | GCAAGACCUAUGAAACGAUTT against CADPS | 0.551 (inactive)
78 | GCCUUUGACCUGUCAGUGUTT against ASMT | -0.322 (inactive)
79 | ACAUGUGGGUGACGGUUUUTT against SRM | 0 (inactive)
80 | GACGUGGAGUUGAUAAAGATT against DSC3 | 0.18 (inactive)
81 | GGACCACAAUGUACGGAAATT against ATP13A5 | 0.241 (inactive)
82 | GCAUUGUGAUCGAGGACAATT against HCN2 | 0 (inactive)
83 | GAUCAAACCUUGUAUCUCUTT against ARG2 | -0.796 (inactive)
84 | GCAGAUCGAUUUCUCAACATT against ABCA1 | -1.27 (active)
85 | GGACCGCUACUCUGAGUAUTT against KCNH6 | 0.424 (inactive)
86 | CGGUAUCACCGUUGAUGAATT against ARID1A | -1.14 (active)
87 | GUUCCUCACUUAUCGCUAUTT against ADAMTSL3 | -0.0419 (inactive)
88 | CUUCCUUCGUCUUCACCUATT against FOS | 0.343 (inactive)

Row | Sequence | median seed-adjusted z-score
89 | GGAUGUUGUUUAUCGAGGATT against MED21 | -1.3 (active)
90 | CCUCCUCACCAAACCCAUUTT against SLC5A1 | -0.812 (inactive)
91 | AGUCUGUCCGAGUACUUCATT against LFNG | -0.13 (inactive)
92 | GACCUUACGAGGUUUCUAATT against TSNAX | 0.514 (inactive)
93 | GCUUUACAACAAUCACAUATT against AMIGO2 | -0.258 (inactive)
94 | CUAAUUUACUAUUACGCUUTT against F2R | -0.392 (inactive)
95 | CUCUCGUACUUUGAACCUATT against PANK3 | -0.185 (inactive)
96 | ACAAGCACCUAGACCAUGATT against ANGPTL4 | 1.37 (active)
97 | GACCGGAUAUGGGCUAUAATT against NEK7 | 0 (inactive)
98 | CCAGCAAACUCAACCAACATT against KCNJ6 | -1.6 (active)
99 | CCGGGAAAUUGAUUAUGCATT against SIN3B | 0.509 (inactive)
100 | CAAGUAUGAUCAGCAAUGATT against ENG | -0.254 (inactive)
101 | GCUGCAUCGUAAGACAUUUTT against PCGF6 | 0.536 (inactive)
102 | CCUUGUCACAGGUCAAUCATT against VWF | 0.159 (inactive)
103 | GGUAUACACUGAAUAUCCUTT against LCP1 | -0.386 (inactive)
104 | GCAUCCGAGAUGUGACUAATT against DIS3 | 0.266 (inactive)
105 | GCCCGAUGCUUUCCACAUUTT against SLC5A9 | 0.15 (inactive)
106 | CUCUCUUAGUGUCCUUAGATT against PCDHGC4 | 0.301 (inactive)
107 | GCCCAUUACUUUACCACUUTT against METTL4 | 0.244 (inactive)
108 | GCCCUGCAUUUGCGAUGAATT against ZNF169 | 0 (inactive)
109 | CACCGGUGAGAUUCCCUAUTT against ZNF546 | 0.497 (inactive)
